# In PubChem BioAssay (EPA / NIEHS):
# The source made the active and inactive calls. How the source made its calls: active means hit-call score of the fitted dose curve at least 0.9, where 1 is the maximum; inactive means score below 0.9.
# Assay: ATG_AP_1_CIS: Attagene CIS-FACTORIAL HepG2 Assay for human Activator Protein 1 (AP-1) (AID 2282931)
# Conditions: HepG2 Attagene cis-factorial AP-1 reporter mRNA; actives raise or lower the signal
# Protocol: ATG_CIS is a cell-based, multiplexed-readout assay that uses HepG2, a human liver cell line, with measurements taken at 24 hours after chemical dosing in a 24-well plate.ATG_AP_1_CIS is one of 52 assay component(s) measured or calculated from the ATG_CIS assay. It is designed to make measurements of mRNA induction, a form of inducible reporter, as detected with fluorescence intensity signals by Reverse transcription polymerase chain reaction (RT-PCR) and Capillary electrophoresis technology.Data from the assay component ATG_AP_1_CIS was analyzed into 1 assay endpoint. This assay endpoint, ATG_AP_1_CIS, was analyzed with bidirectional fitting relative to DMSO as the negative control and baseline of activity. Using a type of inducible reporter, measures of mRNA for gain or loss-of-signal activity can be used to understand the reporter gene at the transcription factor-level as they relate to the gene FOS and JUN. Furthermore, this assay endpoint can be referred to as a primary readout, because this assay has produced multiple assay endpoints where this one serves a reporter gene function. To generalize the intended target to other relatable targets, this assay endpoint is annotated to the dna binding intended target family, where the subfamily is basic leucine zipper.
# Human liver HepG2 cells are transiently transfected with multiple reporter transcription units (MRTUs) in 6-well plates using FuGene 6 reagent (Roche; 3 ml FuGene/1 mg DNA). The MRTU constructs are regulated by a cis-regulating element (promoter). […] A major difference between the CIS and TRANS system is that in CIS activities of endogenous TFs are measured, whereas the TRANS assay evaluates changes in activities of exogenous, chimeric NR-Gal4 proteins. […] At the end of 24 hour incubation, total RNA was isolated using TriZol reagent (Invitrogen). The isolated RNA is then reverse-transcribed using oligo(dT) primer and Mo-MLV reverse transcriptase (Invitrogen) with DNAse I (Ambion) treatment for 30 min. The one-tenth of the produced cDNA was amplified by PCR using Taq DNA polymerase (Invitrogen) and two reporter sequence-specific primers. The PCR products were fluorescently labeled by primer extension with 6-arboxyfluorescein (6-FAM) 5'-labeled reporter sequence-specific primer (2 min at 95 C, 20 s at 68 C and 10 min at 72 C) and these products were digested with 5U of HpaI (New England Biolabs) for 2h at 37 C. The fragments were purified using Qiaquick PCR columns (Qiagen), analyzed on an ABI 3130xL genetic analyzer (Applied Biosystems) with peak positions identified by using a set of X-rhodamine (ROX)-labeled MapMarker1000 molecular weight standards (BioVentures). The raw capillary electrophoresis data was processed using Attagraph software (Attagene).
SMILES,outcome,AC50
FC(F)(F)N1C(F)(F)C(F)(F)OC(F)(F)C1(F)F,inactive,
CC(=O)Nc1ccc(O)cc1,inactive,
CC(C)c1c(C(=O)Nc2ccccc2)c(-c2ccccc2)c(-c2ccc(F)cc2)n1CC[C@@H](O)C[C@@H](O)CC(=O)O,inactive,
O=c1cc(-c2ccccc2)oc2ccc3ccccc3c12,inactive,
Cc1cncc(C)c1,inactive,
O=C1c2ccc(O)c(O)c2C(=O)c2c(O)ccc(O)c21,,50 µM (active)
O=C(O)CCC(F)(F)C(F)(F)C(F)(F)C(F)(F)C(F)(F)F,inactive,
CCCCc1ccc2ccccc2c1S(=O)(=O)O,inactive,
Clc1ccc2c(Cl)ccnc2c1,inactive,
COC(=O)CC(C(C)=O)C(=O)OC (stereo not given),inactive,
CC(C)(C)C1CCCCC1O (stereo not given),inactive,
CN(CCO)S(=O)(=O)C(F)(F)C(F)(F)C(F)(F)C(F)(F)C(F)(F)C(F)(F)C(F)(F)C(F)(F)F,inactive,
Cc1ccccc1OCC(=O)O,inactive,
Cc1cccc2c1ccc1ccccc12,inactive,
O=C(c1ccccc1)c1ccccc1,inactive,
CC(C)(c1ccc(Oc2ccc(N)cc2)cc1)c1ccc(Oc2ccc(N)cc2)cc1,inactive,
CCCCCCCC(OC)OC,inactive,
CC1=NN(c2ccccc2)C(=O)C1,inactive,
CCCCC(CC)C(=O)O (stereo not given),inactive,
Cc1ccc2ccc3ccc(C)cc3c2c1,inactive,

SMILES,outcome,AC50
COCC1CCC(CO)CC1 (stereo not given),inactive,
C[N+](C)(CCCNS(=O)(=O)CCC(F)(F)C(F)(F)C(F)(F)C(F)(F)C(F)(F)C(F)(F)F)CC(=O)[O-],,0.00657 µM (active)
C=CC(=O)OCCN(CC)CC,,178 µM (active)
OCC(F)(F)C(F)(F)C(F)(F)C(F)(F)C(F)(F)C(F)(F)C(F)(F)C(F)(F)C(F)(F)C(F)(F)C(F)(F)F,inactive,
CCCCCCCCCCCC(=O)NCCCN(C)C,inactive,
C=CC(C)(CCC=C(C)C)OC(C)=O (stereo not given),inactive,
CCO[Si](C)(C)OCC,inactive,
Cn1sccc1=O,inactive,
CC(O)COc1ccccc1 (stereo not given),inactive,
CC(=O)CC(C)C,inactive,
C=CC(=O)OCCC(F)(F)C(F)(F)C(F)(F)C(F)(F)C(F)(F)C(F)(F)C(F)(F)C(F)(F)F,inactive,
c1cc[nH]c1,inactive,
CCO[Si](CCC1CCC2OC2C1)(OCC)OCC (stereo not given),inactive,
C=CC(=C)CC/C=C(\C)CCC=C(C)C,inactive,
CCC(=O)C=Cc1ccc(OC)cc1,inactive,
CCOC(=O)c1nc(C(Cl)(Cl)Cl)n(-c2ccc(Cl)cc2Cl)n1,,57.8 µM (active)
CCCCCCCCCCCC[N+](C)(C)CCCCCCCCCCCC,inactive,
Nc1cc(Cl)c(-c2cc(Cl)c(N)cc2Cl)cc1Cl,,3.81 µM (active)
O=S(=O)(O)c1ccccc1,inactive,
CCCCCCCCCCCCCCC,inactive,
